Results on 14 compounds are retold here after PubChem BioAssay.

Test [1] is described as follows: sensitizers of A549 cells to miR-34 induction, primary screen, imaging, A549 dox-inducible miR-34, nuclei and caspase counts (AID 1347080). The following applies: A549 miR-34 inducible, Hoechst nuclei count, 48 h.
Test [2] can be described thus: survival rescue of mitochondrial mutant cells in low glucose, primary screen, MELAS cybrids, Rieske KO mouse fibroblasts, CellTiter-Glo (AID 1508586;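 active means mean z-score across replicates of 1.96 or higher in either the MELAS or the Rieske mutant cell line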;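 further: z relative to plate mean and SD of compound and empty wells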). (In general: ATP-based viability assays read luminescence as a measure of living cells.)
Test [3] addresses NAD(+) hydrolase SARM1 (Homo sapiens) (UniProt Q6SZW1). The test is described as follows: SARM1 TIR NADase inhibitors, cell lysate, NAD-Glo luminescence (AID 1508614;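 active means compound whose remaining NAD level is above about 45 nM, limit read from the data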). The following applies: SAM-TIR HEK293T lysate NADase, at 1 µM, stronger effect = higher value.
Test [4] addresses Mitogen-activated protein kinase 7 (Homo sapiens) (UniProt Q13164). The test is described as follows: ERK5 transactivation activators in reporter cells, primary screen, cell-based, HTS (AID 1508626;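 active means luciferase signal above three times the same-plate solvent-only control wells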;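 further: luciferase driven by Gal4-ERK5 fusion binding five Gal4 sites before minimal TATA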). The following applies: HeLa Gal4-ERK5 transactivation, 18 h, at 5 µM, stronger effect = higher value.
Setting [5] is: stronger effect = lower value, cell number ratio, induced over uninduced.
[6] abbreviates: measured here: relative caspase fold change +Dox/-Dox.
[7] abbreviates: measured here: total cells with miR-34 induction, stronger effect = lower value.
The mark [8] stands for this setting: measured here: total cells without miR-34 induction.
The mark [9] stands for this setting: MELAS cybrid survival, CellTiter-Glo 48 h, stronger effect = higher value.
[10] abbreviates: Rieske KO mouse fibroblast survival, CellTiter-Glo 72 h.

Several values for one entry are separate records, joined by “and”; a condition that tells them apart may be missing. Identical values can stand only once. Activity calls are given as the source filed them.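 How the source made its calls, unless noted: active means compounds whose cell count with miR-34 switched on is under 0.7 times the count with it off; inactive means the rest.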

Sequence of NAD(+) hydrolase SARM1 (Homo sapiens) (Q6SZW1 whole entry, looked up, the tested form may be a part): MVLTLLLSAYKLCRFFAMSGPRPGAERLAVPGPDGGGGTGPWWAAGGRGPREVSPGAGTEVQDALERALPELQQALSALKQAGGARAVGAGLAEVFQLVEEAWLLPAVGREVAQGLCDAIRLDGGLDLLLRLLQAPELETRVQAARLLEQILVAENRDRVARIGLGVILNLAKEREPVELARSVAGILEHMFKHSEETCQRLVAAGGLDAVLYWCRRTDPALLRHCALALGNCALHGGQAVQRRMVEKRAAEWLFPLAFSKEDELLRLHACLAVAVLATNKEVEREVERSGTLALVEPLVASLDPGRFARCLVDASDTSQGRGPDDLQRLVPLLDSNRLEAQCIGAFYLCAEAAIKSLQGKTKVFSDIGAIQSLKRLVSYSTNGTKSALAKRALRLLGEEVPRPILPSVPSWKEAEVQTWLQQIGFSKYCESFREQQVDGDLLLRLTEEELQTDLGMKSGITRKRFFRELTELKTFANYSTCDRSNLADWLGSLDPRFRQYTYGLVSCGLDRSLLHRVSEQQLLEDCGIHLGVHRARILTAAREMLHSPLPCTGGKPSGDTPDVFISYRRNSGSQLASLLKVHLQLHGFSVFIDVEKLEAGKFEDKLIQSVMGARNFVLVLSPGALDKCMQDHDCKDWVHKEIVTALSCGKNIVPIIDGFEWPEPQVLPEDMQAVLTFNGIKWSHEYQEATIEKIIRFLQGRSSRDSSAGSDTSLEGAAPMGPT
Sequence of Mitogen-activated protein kinase 7 (Homo sapiens) (Q13164 whole entry, looked up, the tested form may be a part): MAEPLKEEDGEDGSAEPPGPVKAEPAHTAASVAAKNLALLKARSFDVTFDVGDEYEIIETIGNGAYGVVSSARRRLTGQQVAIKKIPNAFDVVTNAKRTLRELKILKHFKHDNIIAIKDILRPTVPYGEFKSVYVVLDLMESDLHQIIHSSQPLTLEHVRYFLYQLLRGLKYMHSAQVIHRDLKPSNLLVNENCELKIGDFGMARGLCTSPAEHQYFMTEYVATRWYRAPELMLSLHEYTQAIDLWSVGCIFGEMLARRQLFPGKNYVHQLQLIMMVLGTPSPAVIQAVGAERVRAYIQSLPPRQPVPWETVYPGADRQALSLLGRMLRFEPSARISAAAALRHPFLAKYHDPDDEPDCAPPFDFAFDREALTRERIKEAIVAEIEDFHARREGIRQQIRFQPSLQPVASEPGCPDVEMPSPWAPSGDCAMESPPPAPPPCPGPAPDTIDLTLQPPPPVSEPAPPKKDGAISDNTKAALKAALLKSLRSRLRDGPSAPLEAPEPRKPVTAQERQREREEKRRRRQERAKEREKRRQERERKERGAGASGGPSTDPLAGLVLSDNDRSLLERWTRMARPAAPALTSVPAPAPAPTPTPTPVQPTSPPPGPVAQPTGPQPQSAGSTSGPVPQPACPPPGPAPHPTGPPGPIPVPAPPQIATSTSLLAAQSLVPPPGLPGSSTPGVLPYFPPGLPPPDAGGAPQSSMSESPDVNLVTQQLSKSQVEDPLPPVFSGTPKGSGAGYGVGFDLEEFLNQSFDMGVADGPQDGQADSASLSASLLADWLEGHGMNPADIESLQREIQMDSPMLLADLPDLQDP

Regarding `Nc1ccc(S(=O)(=O)Nc2nccs2)cc1`, the fold change was 0.93 (inactive) and 0.957 (inactive) and 0.871 (inactive) in test [1] (setting [5]); 1.04 and 0.824 and 4.44 in test [1] (setting [6]). The cell count in test [1] (setting [7]) was 8630 and 7440 and 10900; in test [1] (setting [8]) it was 9270 and 7780 and 12500. In addition, the z-score in test [2] (setting [9]) was -0.000944 (inactive) and 0.344 (inactive); in test [2] (setting [10]), -0.264 and 0.18. Also, the remaining NAD in test [3] was 10 nM (inactive). Further, in test [4], the luciferase signal is 84 AU (inactive).

Turning to `C[C@@H]1C[C@H]2[C@@H]3C[C@H](F)C4=CC(=O)C=C[C@]4(C)[C@@]3(F)[C@@H](O)C[C@]2(C)[C@@]1(O)C(=O)CO`, the fold change in test [1] (setting [5]) is 0.863 (inactive); in test [1] (setting [6]) it was 1.53. In addition, the figures for the cell count in test [1] (setting [7]) and in test [1] (setting [8]) were 6000 and 6940, respectively. Further, the values for the z-score in test [2] (setting [9]) and in test [2] (setting [10]) were 0.578 (inactive) and 0.936, respectively. Further, the remaining NAD in test [3] was 10 nM (inactive). Also, the luciferase signal in test [4] is 116 AU (inactive).

In the case of `CC(=O)OCC(=O)[C@@]1(O)[C@H](C)C[C@H]2[C@@H]3CCC4=CC(=O)C=C[C@]4(C)[C@@]3(F)[C@@H](O)C[C@@]21C`, the results for the fold change in test [1] (setting [5]) and in test [1] (setting [6]) were 0.93 (inactive) and 1.03, respectively. For the same compound, the cell count in test [1] (setting [7]) was 6000; in test [1] (setting [8]) it was 6450. The z-score in test [2] (setting [9]) was -0.294 (inactive); in test [2] (setting [10]) it was 0.00126. Further, in test [3], the remaining NAD was 10 nM (inactive). Also, in test [4], the luciferase signal is 120 AU (inactive).

With `CC(Cc1cccc(C(F)(F)F)c1)NCCOC(=O)c1ccccc1` (configuration not stated), the fold change in test [1] (setting [5]) was 0.816 (inactive); in test [1] (setting [6]) it was 1.56. Also, the cell count came to 8560 in test [1] (setting [7]) and 10500 in test [1] (setting [8]). Also, the z-score was 0.63 (inactive) in test [2] (setting [9]) and 0.0603 in test [2] (setting [10]). Also, in test [3], the remaining NAD was 10 nM (inactive). The luciferase signal in test [4] is 84 AU (inactive).

Consider `NC(=O)N/N=C/c1ccc([N+](=O)[O-])o1`, for which the fold change was 0.848 (inactive) and 0.979 (inactive) in test [1] (setting [5]); 1.31 and 0.64 in test [1] (setting [6]). Further, the cell count was 7760 and 9710 in test [1] (setting [7]); 9150 and 9920 in test [1] (setting [8]). Further, the z-score is -0.906 (inactive) in test [2] (setting [9]) and -1.1 in test [2] (setting [10]). Moreover, the remaining NAD in test [3] was 10 nM (inactive). Besides, in test [4], the luciferase signal is 36 AU (inactive).

For the compound `NC(N)=NS(=O)(=O)c1ccc(N)cc1`, the fold change is 0.891 (inactive) and 0.893 (inactive) and 0.92 (inactive) in test [1] (setting [5]); 1.33 and 1.72 and 4.63 in test [1] (setting [6]). In addition, the cell count is 7720 and 8610 and 11300 in test [1] (setting [7]); 8670 and 9630 and 12200 in test [1] (setting [8]). The z-score was -0.23 (inactive) and -0.511 (inactive) in test [2] (setting [9]); -0.172 and -0.306 in test [2] (setting [10]). Moreover, the remaining NAD in test [3] is 10 nM (inactive). For the same compound, in test [4], the luciferase signal is 188 AU (inactive).

For `COc1ccc(C(=O)c2ccccc2)c(O)c1`, the fold change in test [1] (setting [5]) was 0.864 (inactive) and 0.859 (inactive); in test [1] (setting [6]), 1.19 and 0.952. In addition, the cell count in test [1] (setting [7]) was 7820 and 11100; in test [1] (setting [8]) it was 9050 and 12900. Further, the z-score is -0.0705 (inactive) in test [2] (setting [9]) and -1.09 in test [2] (setting [10]). For the same compound, the remaining NAD in test [3] was 10 nM (inactive). In test [4], the luciferase signal is 36 AU (inactive).

As to `Nc1ccc(S(=O)(=O)NC(=O)c2ccccc2)cc1`, the fold change in test [1] (setting [5]) was 0.806 (inactive) and 0.919 (inactive); in test [1] (setting [6]) it was 1.13 and 2.49. The cell count in test [1] (setting [7]) is 7780 and 10600; in test [1] (setting [8]), 9660 and 11500. For the same compound, the values for the z-score in test [2] (setting [9]) and in test [2] (setting [10]) were -0.2 (inactive) and -0.379, respectively. Also, the remaining NAD in test [3] was 10 nM (inactive). Further, the luciferase signal in test [4] was 32 AU (inactive).

For `COc1ccc(NS(=O)(=O)c2ccc(N)cc2)nn1`, the fold change was 0.86 (inactive) and 0.96 (inactive) and 0.867 (inactive) in test [1] (setting [5]); 1.18 and 0.826 and 3.5 in test [1] (setting [6]). Also, the cell count in test [1] (setting [7]) is 7560 and 8690 and 11000; in test [1] (setting [8]), 8780 and 9050 and 12700. Further, the z-score in test [2] (setting [9]) is -0.236 (inactive) and -0.537 (inactive); in test [2] (setting [10]) it was -0.178 and -1.12. Besides, the remaining NAD in test [3] is 10 nM (inactive). In addition, the luciferase signal in test [4] is 28 AU (inactive).

On to `Cc1ccc(C(=O)C(C)CN2CCCCC2)cc1` (configuration not stated), for which the results for the fold change in test [1] (setting [5]) and in test [1] (setting [6]) were 0.986 (inactive) and 0.455, respectively. For the same compound, the figures for the cell count in test [1] (setting [7]) and in test [1] (setting [8]) were 8610 and 8730, respectively. Moreover, the z-score in test [2] (setting [9]) was -0.166 (inactive); in test [2] (setting [10]), -0.145. In addition, the remaining NAD in test [3] is 10 nM (inactive). Besides, the luciferase signal in test [4] is 40 AU (inactive).

Take `CCN(CC)CCOC(=O)C(c1ccccc1)C1CCCCC1` (configuration not stated): the values for the fold change in test [1] (setting [5]) and in test [1] (setting [6]) were 0.896 (inactive) and 1.16, respectively. Further, the cell count in test [1] (setting [7]) came to 8670; in test [1] (setting [8]), 9680. The z-score in test [2] (setting [9]) was -2.21 (inactive); in test [2] (setting [10]), 0.0498. For the same compound, the remaining NAD in test [3] was 10 nM (inactive). Also, the luciferase signal in test [4] was 52 AU (inactive).

For `CCN(CC)CCNc1ccc(CO)c2sc3ccccc3c(=O)c12`, the fold change is 0.933 (inactive) and 0.872 (inactive) in test [1] (setting [5]); 1.29 and 1.89 in test [1] (setting [6]). Further, the cell count was 3110 and 3390 in test [1] (setting [7]); 3340 and 3880 in test [1] (setting [8]). For the same compound, the z-score was 4.63 (active) in test [2] (setting [9]) and 0.873 in test [2] (setting [10]). In test [3], the remaining NAD is 10 nM (inactive). For the same compound, the luciferase signal in test [4] is 36 AU (inactive).

With `Nc1ccc(S(=O)(=O)Nc2cnc3ccccc3n2)cc1`, the fold change in test [1] (setting [5]) was 0.892 (inactive) and 0.874 (inactive); in test [1] (setting [6]), 0.858 and 3.15. In addition, the cell count in test [1] (setting [7]) was 8790 and 11400; in test [1] (setting [8]), 9850 and 13000. In addition, the z-score in test [2] (setting [9]) is 0.496 (inactive); in test [2] (setting [10]), 0.547. In addition, in test [3], the remaining NAD is 10 nM (inactive). Besides, the luciferase signal in test [4] was 84 AU (inactive).

For the compound `NC(N)=NCCN1CCCCCCC1`, the fold change in test [1] (setting [5]) was 0.903 (inactive) and 0.92 (inactive); in test [1] (setting [6]), 1.86 and 0.829. In addition, the cell count in test [1] (setting [7]) is 8660 and 10700; in test [1] (setting [8]), 9590 and 11600. Moreover, the z-score in test [2] (setting [9]) is -0.808 (inactive); in test [2] (setting [10]), 0.402. Besides, the remaining NAD in test [3] is 10 nM (inactive). Moreover, the luciferase signal in test [4] is 32 AU (inactive).
